# Source: PubChem BioAssay AID1159580 (chemical genetic matrix, 2015)
# The campaign covered roughly 5,500 compounds. About 2,000 (36%) were called active. Roughly 18% stayed inconclusive and do not appear here. This is one part of the list. Values without a mark were called inactive. Cut-off read from the data, not from the text of the source: active = normalized growth mostly below about 0.91 (no sharp cut-off); inconclusive = no clear call, values can overlap the other calls; inactive = mostly above about 0.92.
# Assay: chemical genetic growth profiling, strain panel (AID 1159580);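 note: tested at 20 µM; growth read once vehicle control cultures reached saturation at 30 °C; 1 = growth at the plate median or of vehicle wells; lower values mean less growth of the strain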
# Settings: S. cerevisiae deletion strains, growth OD
compound,measurement,setting,value
CC1(C)C=Cc2c(cc3occ(-c4ccc5c(c4)OCO5)c(=O)c3c2O)O1,normalized growth,"locus YAL013W, strain DEP1, stronger effect = lower value",0.996
same,normalized growth,"locus YAL021C, strain ccr4, stronger effect = lower value",0.931
same,normalized growth,"locus YAL026C, strain drs2, stronger effect = lower value",0.995
same,normalized growth,"locus YAL030W, strain snc1, stronger effect = lower value",0.938
same,normalized growth,"locus YBL061C, strain skt5, stronger effect = lower value",0.839 (active)
same,normalized growth,"locus YBR009C, strain hhf1, stronger effect = lower value",0.982
same,normalized growth,"locus YBR021W, strain FUR4, stronger effect = lower value",1
same,normalized growth,"locus YBR023C, strain chs3, stronger effect = lower value",0.884 (active)
same,normalized growth,"locus YBR171W, strain sec66, stronger effect = lower value",0.998
same,normalized growth,"locus YBR229C, strain ROT2, stronger effect = lower value",1.01
same,normalized growth,"locus YBR231C, strain swc5, stronger effect = lower value",0.864 (active)
same,normalized growth,"locus YBR279W, strain paf1, stronger effect = lower value",0.988
same,normalized growth,"locus YCL011C, strain gbp2, stronger effect = lower value",0.897 (active)
same,normalized growth,"locus YCL016C, strain dcc1, stronger effect = lower value",0.994
same,normalized growth,"locus YCL029C, strain bik1, stronger effect = lower value",1
same,normalized growth,"locus YCL061C, strain MRC1, stronger effect = lower value",0.977
same,normalized growth,"locus YCL069W, strain vba3, stronger effect = lower value",0.971
same,normalized growth,"locus YCR088W, strain abp1, stronger effect = lower value",0.995
same,normalized growth,"locus YDL005C, strain med2, stronger effect = lower value",0.998
same,normalized growth,"locus YDL035C, strain GPR1, stronger effect = lower value",0.908
same,normalized growth,"locus YDL040C, strain nat1, stronger effect = lower value",0.991
same,normalized growth,"locus YDL074C, strain BRE1, stronger effect = lower value",1.01
same,normalized growth,"locus YDL101C, strain DUN1, stronger effect = lower value",1.01
same,normalized growth,"locus YDL134C, strain PPH21, stronger effect = lower value",0.923
same,normalized growth,"locus YDL185W, strain tfp1, stronger effect = lower value",1
same,normalized growth,"locus YDL192W, strain arf1, stronger effect = lower value",0.956
same,normalized growth,"locus YDR001C, strain nth1, stronger effect = lower value",0.998
same,normalized growth,"locus YDR069C, strain doa4, stronger effect = lower value",0.811 (active)
same,normalized growth,"locus YDR101C, strain arx1, stronger effect = lower value",0.983
same,normalized growth,"locus YDR137W, strain rgp1, stronger effect = lower value",1.04
same,normalized growth,"locus YDR159W, strain sac3, stronger effect = lower value",1
same,normalized growth,"locus YDR162C, strain NBP2, stronger effect = lower value",0.976
same,normalized growth,"locus YDR195W, strain ref2",1.01
same,normalized growth,"locus YDR297W, strain sur2, stronger effect = lower value",0.91 (active)
same,normalized growth,"locus YDR318W, strain mcm21, stronger effect = lower value",0.97
same,normalized growth,"locus YDR334W, strain swr1, stronger effect = lower value",0.95
same,normalized growth,"locus YDR335W, strain msn5, stronger effect = lower value",0.978
same,normalized growth,"locus YDR388W, stronger effect = lower value",0.993
same,normalized growth,"locus YDR392W, strain spt3, stronger effect = lower value",0.873
same,normalized growth,"locus YDR502C, strain sam2, stronger effect = lower value",0.989
same,normalized growth,"locus YEL003W, strain gim4, stronger effect = lower value",0.932
same,normalized growth,"locus YEL037C, strain rad23, stronger effect = lower value",0.977
same,normalized growth,"locus YEL061C, strain CIN8 (second series), stronger effect = lower value",0.98
same,normalized growth,"locus YEL061C, strain CIN8, stronger effect = lower value",0.981
same,normalized growth,"locus YER015W, strain faa2, stronger effect = lower value",0.841 (active)
same,normalized growth,"locus YER016W, strain bim1, stronger effect = lower value",0.988
same,normalized growth,"locus YER110C, stronger effect = lower value",1.04
same,normalized growth,"locus YER111C, strain swi4, stronger effect = lower value",0.98
same,normalized growth,"locus YER155C, strain BEM2 (second series), stronger effect = lower value",0.947
same,normalized growth,"locus YER155C, strain BEM2, stronger effect = lower value",1.02
same,normalized growth,"locus YER167W, strain BCK2, stronger effect = lower value",0.967
same,normalized growth,"locus YFR010W, strain ubp6, stronger effect = lower value",0.91
same,normalized growth,"locus YGL078C, strain dbp3, stronger effect = lower value",1.02
same,normalized growth,"locus YGL086W, strain mad1, stronger effect = lower value",0.922 (active)
same,normalized growth,"locus YGL167C, strain pmr1, stronger effect = lower value",1.01
same,normalized growth,"locus YGL173C, strain kem1, stronger effect = lower value",0.817 (active)
same,normalized growth,"locus YGL227W, strain vid30, stronger effect = lower value",1.01
same,normalized growth,"locus YGL240W, strain doc1, stronger effect = lower value",1.02
same,normalized growth,"locus YGL248W, strain PDE1, stronger effect = lower value",0.883 (active)
same,normalized growth,"locus YGL253W, strain hxk2, stronger effect = lower value",0.894 (active)
same,normalized growth,"locus YGR078C, strain PAC10, stronger effect = lower value",0.98
same,normalized growth,"locus YGR135W, strain pre9, stronger effect = lower value",0.964
same,normalized growth,"locus YGR252W, strain gcn5, stronger effect = lower value",1.02
same,normalized growth,"locus YHR013C, strain ard1, stronger effect = lower value",0.982
same,normalized growth,"locus YHR027C, strain rpn1, stronger effect = lower value",0.749 (active)
same,normalized growth,"locus YHR030C, strain SLT2, stronger effect = lower value",0.945
same,normalized growth,"locus YHR079C, strain IRE1 (second series), stronger effect = lower value",1.02
same,normalized growth,"locus YHR094C, strain hxt1, stronger effect = lower value",1.03
same,normalized growth,"locus YHR129C, strain ARP1, stronger effect = lower value",0.94
same,normalized growth,"locus YHR142W, strain chs7, stronger effect = lower value",0.936
same,normalized growth,"locus YHR200W, strain rpn10, stronger effect = lower value",0.968
same,normalized growth,"locus YIL066C, strain RNR3, stronger effect = lower value",0.921
same,normalized growth,"locus YIL073C, strain SPO22, stronger effect = lower value",0.886
same,normalized growth,"locus YIL125W, strain kgd1, stronger effect = lower value",1.03
same,normalized growth,"locus YIR030C, strain dcg1, stronger effect = lower value",1.01
same,normalized growth,"locus YJL092W, strain hpr5, stronger effect = lower value",0.983
same,normalized growth,"locus YJL095W, strain BCK1 (second series), stronger effect = lower value",0.918 (active)
same,normalized growth,"locus YJL095W, strain BCK1, stronger effect = lower value",0.927
same,normalized growth,"locus YJL115W, strain asf1, stronger effect = lower value",1.01
same,normalized growth,"locus YJL129C, strain trk1, stronger effect = lower value",1.01
same,normalized growth,"locus YJL134W, strain LCB3, stronger effect = lower value",0.998
same,normalized growth,"locus YJL154C, strain vps35, stronger effect = lower value",0.997
